Our source for the composite z-score and z-score values is PubChem BioAssay.

The source made the active and inactive calls. Unless noted, the rule behind the calls is not given here.

Test [1] deals with XIP peptide (Xip251-270) binding. In words: small-molecule binders of XIP peptide, primary screen, biochemical, small-molecule microarray, fluorescence 635/667 nm, 0.1 µg/mL protein (AID 1182). The conditions noted are these: fluorescent protein binding, 635 nm, higher = more signal, called active from +8 up or from −8 down.
Test [2] deals with XIP peptide (Xip251-270). The experiment in a line: small-molecule binders of XIP peptide, primary screen, biochemical, small-molecule microarray, fluorescence 635/667 nm, 0.5 µg/mL protein (AID 1183). The conditions noted are these: small-molecule microarray binding, fluorescence 635 nm; higher = more signal.
Test [3] can be described thus: Plasmodium falciparum growth inhibition, primary screen, strain 3D7, DAPI fluorescence, 100 nL (AID 1184).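 Note: parasites grown inside human red blood cells in medium with human serum.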 The conditions noted are these: P. falciparum 3D7 growth, 3 d, higher = more signal.
The target in test [4] is Homeobox protein Hox-A13 (Mus musculus) (UniProt Q62424). The experiment in a line: inhibitors of HoxA13-DNA binding, primary screen, biochemical, fluorescence polarization, labeled oligonucleotide (AID 1185). Particulars: 15 min, higher = more signal, called active from +8 up or from −8 down.
Homeobox protein Hox-A13 (Mus musculus), sequence (Q62424 whole entry, looked up): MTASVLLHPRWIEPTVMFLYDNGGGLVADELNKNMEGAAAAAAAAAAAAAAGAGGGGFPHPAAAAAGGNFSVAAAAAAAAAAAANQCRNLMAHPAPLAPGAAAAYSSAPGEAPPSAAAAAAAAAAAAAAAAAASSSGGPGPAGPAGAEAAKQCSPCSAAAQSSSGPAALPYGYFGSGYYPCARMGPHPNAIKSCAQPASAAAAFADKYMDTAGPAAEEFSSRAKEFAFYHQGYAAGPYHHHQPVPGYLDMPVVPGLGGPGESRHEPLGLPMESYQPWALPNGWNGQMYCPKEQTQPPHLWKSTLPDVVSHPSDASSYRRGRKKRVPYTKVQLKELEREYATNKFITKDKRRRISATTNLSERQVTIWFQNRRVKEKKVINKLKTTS
Test [5] can be described thus: inhibitors of hydroxyurea-induced Chk1 phosphorylation, primary screen, imaging, HeLa, phospho-Chk1 antibody, percent positive cells (AID 1186). The conditions noted are these: hydroxyurea-induced phospho-Chk1 immunofluorescence imaging, higher = more signal.
Test [6] is described as follows: inhibitors of hydroxyurea-induced Chk1 phosphorylation, primary screen, imaging, HeLa, phospho-Chk1 nuclear intensity (AID 1187). Particulars: hydroxyurea-induced phospho-Chk1 immunofluorescence imaging, higher = more signal.

For the molecule `COc1ccc([C@H]2OC[C@@H]3C[C@H](Cc4ccccc4)C(=O)N32)cc1`, the results for the composite z-score in test [1] and in test [2] were -0.299 (inactive) and 0.0713, respectively. The z-score in test [3] was 0.877; in test [4], -0.716 (inactive); in test [5], 0.311 (inactive); in test [6] it was 0.0211 (inactive).
In the case of `COc1ccc(CCNC(=O)[C@@H]2c3ccccc3C(=O)N(C3CCCCC3)[C@H]2c2ccc(CO)cc2)cc1`, the composite z-score in test [1] was 0.09 (inactive); in test [2], 0.658. Moreover, the z-score in test [3] was -1.76; in test [4], -3.32 (inactive); in test [5] it was 0.183 (inactive); in test [6] it was -0.0923 (inactive).
Take `CO[C@H]1O[C@H](CO)[C@@H](OC(=O)CCc2ccccc2)[C@@H]2OC(=O)[C@@H](Cc3ccccc3)C/C=C/C[C@H](Cc3ccccc3)C(=O)O[C@@H]12`: the composite z-score in test [1] is -0.315 (inactive); in test [2], 0.506. Moreover, the z-score in test [3] is -0.655; in test [4], -3.06 (inactive); in test [5] it was -0.682 (inactive); in test [6], -0.379 (inactive).
Take `C=CC[C@@]1(C(=O)NCCCOC)N=C(c2ccc(OCCCO)cc2)O[C@@H]1c1ccccc1N=[N+]=[N-]`: the composite z-score is 0.05 (inactive) in test [1] and 0.516 in test [2]. The z-score was -2.29 in test [3], -6.15 (inactive) in test [4], -0.679 (inactive) in test [5] and -0.6 (inactive) in test [6].
For `COCCCNC(=O)[C@@]1(CCC(=O)OC(C)(C)C)N=C(c2ccc(OCCCO)cc2)O[C@H]1c1ccccc1N=[N+]=[N-]`, the composite z-score in test [1] was 3.51 (inactive); in test [2], 0.476. Moreover, the z-score in test [3] is -2.39; in test [4], -4.09 (inactive); in test [5] it was 0.739 (inactive); in test [6], 1.43 (inactive).
As to `O=C(NCc1ccc(F)cc1)[C@H]1C[C@H]2C(=O)NCC(=O)N2[C@H]1c1ccc(O)cc1`, the composite z-score in test [1] is 0.981 (inactive); in test [2], 0.842. In addition, the z-score was -0.16 in test [3], -1.87 (inactive) in test [4], -0.339 (inactive) in test [5] and -0.45 (inactive) in test [6].
As for `C#CCN([C@@H](Cc1ccccc1)C(=O)OC)[C@@H](/C=C/C1CC1)[C@H](O)Cc1ccccc1`, the composite z-score in test [1] is -0.0272 (inactive); in test [2] it was -0.194. Moreover, the z-score in test [3] is -1.12; in test [4], -6.42 (inactive); in test [5], -0.121 (inactive); in test [6] it was 0.134 (inactive).
Regarding `COc1ccc([Si](C)(C)[C@@H]2[C@@H](CC(=O)N(CCO)Cc3ccccc3)O[C@]3(C(=O)N(Cc4cccc(N5CCCCC5=O)c4)c4ccccc43)[C@H]2C)cc1`, the composite z-score is 0.0247 (inactive) in test [1] and 0.709 in test [2]. Also, the z-score is -2.44 in test [3], -1.13 (inactive) in test [4], 0.405 (inactive) in test [5] and 0.797 (inactive) in test [6].
Consider `CCCC=C(CCC)[C@@H](NS(=O)(=O)c1ccc(C(F)(F)F)cc1)c1ccccc1`, for which the composite z-score in test [1] was 0.25 (inactive); in test [2], -0.0998. Moreover, the z-score is -1.5 in test [3], -0.64 (inactive) in test [4], -0.0215 (inactive) in test [5] and -0.157 (inactive) in test [6].
Take `CC1=C2[C@@H](CCc3ccccc3)OB(O)C[C@@H]2[C@@H]2C(=O)N(Cc3ccccc3)C(=O)[C@@H]2C1`: the composite z-score in test [1] was 0.291 (inactive); in test [2], 0.629. Moreover, the z-score in test [3] is 1.62; in test [4], -7.81 (inactive); in test [5], 0.235 (inactive); in test [6] it was 0.264 (inactive).
On to `CC(C)(C)OC(=O)CC[C@@]1(C(=O)NCC(O)CO)N=C(c2ccc(OCCCO)cc2)O[C@@H]1c1ccccc1CN=[N+]=[N-]` (stereo partly specified), for which the figures for the composite z-score in test [1] and in test [2] were -0.246 (inactive) and 0.57, respectively. For the same molecule, the z-score in test [3] was -0.711; in test [4], -5.44 (inactive); in test [5], 0.436 (inactive); in test [6], 0.71 (inactive).
Take `O=C1C2C=CC(C(O)c3ccco3)N(Nc3ccccc3F)C2C(=O)N1c1ccccc1` (stereo unspecified): the composite z-score was 0.36 (inactive) in test [1] and -0.139 in test [2]. Besides, the z-score in test [3] was 1.09; in test [4] it was -1.61 (inactive); in test [5], 0.456 (inactive); in test [6], 0.257 (inactive).
On to `C=CCC(OC(C)=O)[C@@H]1[C@@H](N(Cc2cc3ccccc3o2)C(=O)Cc2ccc(F)cc2)c2cc(OCCCO)ccc2N1C(=O)Cc1ccc2ccccc2c1` (stereo partly specified), for which the composite z-score in test [1] is -0.0865 (inactive); in test [2], -0.507. The z-score in test [3] was 0.694; in test [4], -1.9 (inactive); in test [5], 0.725 (inactive); in test [6] it was 0.113 (inactive).
As to `CCCNC(=O)[C@@H]1c2ccccc2C(=O)N(Cc2ccc(OC(F)(F)F)cc2)[C@H]1c1ccc(CO)cc1`, the composite z-score is 0.688 (inactive) in test [1] and 0.835 in test [2]. The z-score was -0.997 in test [3], -3 (inactive) in test [4], -0.615 (inactive) in test [5] and -0.366 (inactive) in test [6].
Regarding `COC(=O)[C@@]1(Cc2ccc(F)cc2)[C@H]2c3cc(C(=O)N(C)C)n(Cc4ccc(OC(F)(F)F)cc4)c3C[C@H]2CN1C(=O)c1ccccc1`, the composite z-score is 0.342 (inactive) in test [1] and -0.133 in test [2]. Besides, the z-score in test [3] is 0.595; in test [4], -0.102 (inactive); in test [5], 0.233 (inactive); in test [6] it was 0.579 (inactive).
In the case of `Cc1ccc(S[C@]2(C(=O)NCCN3CCOCC3)CC(=O)N(Cc3ccccc3Cl)[C@@H]2c2ccc(CO)cc2I)cc1`, the figures for the composite z-score in test [1] and in test [2] were 0.676 (inactive) and 0.433, respectively. Moreover, the z-score in test [3] was -0.244; in test [4] it was -2.18 (inactive); in test [5], 0.0327 (inactive); in test [6], 0.421 (inactive).
